Source: PubChem BioAssay (National Center for Advancing Translational Sciences (NCATS))
BLM inh = Bloom syndrome helicase (human) inhibition | recombinant BLM DNA unwinding, fluorescence dequenching | Potency, µM (titrated, usually from 56.1 µM), for the others: at the highest dose activity change, negative = inhibition, actives largely listed as inhibitors | 350,000 tested, 0.2% active;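 further: potency means the concentration at half of the fitted maximal effect; plate controls were vehicle for no effect and no enzyme for full effect; nearly all actives have a fitted effect of over 35% in size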
RECQ1 helicase = inhibitors of human RECQ1 DNA helicase; P46063; RECQ1 DNA unwinding, red fluorescence kinetic read; Potency, µM (top dose mostly 57.3 µM), for inactives: at the highest dose activity, negative = inhibition, most hits filed as inhibitors; 240,000 tested, 0.54% active; AID 2549;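 further: potency means the concentration at half of the fitted maximal effect; plate controls were vehicle for no effect and no enzyme for full effect; nearly all actives have a fitted effect of over 30% in size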
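50 nM RECQ1T1 preincubated 15 min with compound in Tris pH 8.0 buffer with MgCl2, DTT, Tween-20 and 2.5 ug/ml poly(dI-dC); started with 200 nM TAMRA/BHQ-2 forked duplex and 2 mM ATP. Unwinding read as fluorescence (525/598 nm), two reads 2 h apart.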
FEN1 inh = inhibitors of human flap endonuclease 1. P39748. Recombinant FEN1 flap cleavage, fluorescence, 15 min. Potency, µM (highest dose often 114 µM), for the others: at the top dose activity change, negative = inhibition, hits mostly inhibitors. 390,000 tested, 0.35% active. AID 588795; further: potency means the concentration at half of the fitted maximal effect; nearly all actives have a fitted effect of over 65% in size
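FEN1 at 10 nM, compound pretreatment for 15 min (room temperature), 50 nM final substrate to initiate; endpoint reads at 0 and 15 min; DMSO-only plates used as vehicle background.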
APE1 inh = APE1 (human) endonuclease inhibition; P27695; recombinant APE1, TAMRA/BHQ-2 abasic DNA cleavage fluorescence; Potency, µM (highest dose often 65.8 µM), for the others: top-dose activity change, negative = inhibition, usual class: inhibitors; 350,000 tested, 0.35% active;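 further: potency means the concentration at half of the fitted maximal effect; plate controls were vehicle for no effect and reference inhibitor for full effect; nearly all actives have a fitted effect of over 55% in size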
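Endonuclease cleavage of a quenched abasic-site DNA duplex (50 nM) by APE1 (0.75 nM) was tracked by TAMRA dequenching. Compounds were preincubated with enzyme 15 min at room temperature; data normalized to buffer-only and DMSO wells plus NSC13755 control.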
PI5P4K alpha inh = inhibitors of human PI5P4K alpha; AID 652105; max response, %; 330,000 tested, 1.2% active; PI5P4Kalpha enzyme, ADP-Glo luminescence, 60 min; active compounds read low; P48426; active means max response of -50% or lower; inconclusive means between -30% and -50%; inactive means -30% or higher; further: value at the top dose of about 77 µM
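ADP-Glo luminescence end-point read after a 60 min room-temperature kinase reaction of PI5P4Kalpha plus substrate, initiated with ATP at 5 microM final. Buffer: 0.038 M HEPES pH 7.4, EGTA, 0.1% CHAPS, 5% DMSO.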
WRN helicase inh = inhibitors of human WRN helicase | WRN helicase unwinding, fluorescent forked duplex, kinetic | Q14191 | Potency, µM (titrated, usually from 114 µM), inactives show top-dose activity change, negative = inhibition, hits mostly inhibitors | 360,000 tested, 0.46% active; further: potency means the concentration at half of the fitted maximal effect; nearly all actives have a fitted effect of over 55% in size
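Enzyme (20 nM final) and test compound sit together 15 min at room temperature before substrate addition. Substrate is a single-forked duplex oligonucleotide (100 nM) labelled with fluorophore and quencher, with 2 mM ATP; helicase unwinding raises red fluorescence, read kinetically.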
An asterisk follows results filed as active; i = inactive; ? = inconclusive; · = not tested or not shown; [ ] = another dose, or the depositor's remark. Rows were chosen to be rich in hits. Some 1.5% of all compounds tested hit in one or more screens of this group. Unless noted, the call rests on the fitted dose curve; in most records, active means well fitted curve in the direction sought with a large enough effect; inconclusive means small, poorly fitted or top-dose-only effect, or another doubt; inactive means no such curve, though single readings can be large; an effect the other way counts as inactive or inconclusive. Unless noted, on the % scale 0 is the no-effect control and ±100 the full control effect.

SMILES	BLM inh	RECQ1 helicase	FEN1 inh	APE1 inh	PI5P4K alpha inh	WRN helicase inh
Cc1ccc(NC(=O)CN2C(=O)CCc3ccccc32)cc1C	-10%	·	3%	·	·	·
COc1ccc(/C=N\NC(=O)c2cc(O)c(O)c(O)c2)cc1CN1CCN(c2ccc(F)cc2)CC1	-17%	-5%	14µM*	?	-25	-2%
COc1ccc(NC(=O)/C(C#N)=C\c2cc(C)n(-c3ccc(Oc4ccc([N+](=O)[O-])cn4)cc3)c2C)cc1	-3%	0%	3%	7%	-19	7%
O=C(Nn1c(-c2ccc(Br)cc2)nc2ccccc2c1=O)c1cccnc1	-2%	i	1%	-1%	-56*	?
COc1cccc(-c2cc(NC=O)c3ncc(-c4cccc(C(=O)N(C)C)c4)n3c2)c1	·	·	·	·	-68*	?
C=C1C=C(C(F)F)n2ncc(C(=O)NCc3ccccc3C(F)(F)F)c2N1	·	·	·	-28%	·	·
CCCCCC(CC)COC(=O)CC(C(=O)OCC(CC)CCCC)S(=O)(=O)O (configuration not stated)	-29%	·	·	·	·	·
Cc1cc(C)cc(-n2ccn3cnnc3c2=O)c1	-1%	·	-3%	·	·	·
O=C1NN(c2ccccc2)C(=O)C1=Cc1ccccc1	·	·	·	·	-8	2%
C#CCOCCOCCOCCNc1nc(N2CCN(C(=O)CCCCCCCCCCNC(=O)[C@@H](CCC(=O)O)n3cc(CCCCCN)nn3)CC2)nc(N2CCN(C(=O)CCCCCCCCCCNC(=O)[C@H](CO)n3cc(CCCCCN)nn3)CC2)n1	·	·	-8%	34%	-54*	-5%
COc1cccc(/C=N/Nc2cc(N3CCOCC3)ncn2)c1O	-7%	·	-24%	42%	-98*	-8%[57.1 µM]
Cn1cc(/C=C2\SC(=S)N(NC(=O)c3cccc(Cl)c3)C2=O)c2ccccc21	-5%	11%	8%	0%	2	20µM*
N#Cc1c(-c2ccc(F)cc2)no[n+]1[O-]	·	·	·	2%	·	·
CCCNC(=O)c1nnsc1S(=O)c1ccc(Cl)cc1 (configuration not stated)	-2%	0%	?	0%	?	20µM*
CC(C)(C)C(=O)Nc1ccc2nc(SCCOc3ccccc3Cl)sc2c1	-2%	·	2%	·	·	·
N#CN=c1snc(-c2ccccc2Cl)n1-c1ccc(F)cc1	·	·	-11%	·	·	·
Nc1c(SCCC(=O)O)ccc2c1C(=O)c1ccccc1C2=O	-12%	·	?	25%	-87*	?
COc1ccc(NCc2ccc([N+](=O)[O-])s2)cc1	-6%	-5%	-24%	32µM*	6	-13%
O=[N+]([O-])c1ccc(/C=N/NC(=S)Nc2ccccc2F)o1	3%	-1%	-3%	3%	-61*	-15%
C/C(=N\NC(=O)c1cccc(N/N=C(\C)c2ccco2)c1)c1ccco1	-8%	-7%	-20%	-8%	-86*	-7%[11.6 µM]
c1ccc(SSc2ccccn2)nc1	·	·	?	·	-23	22µM*
CSc1ccc(/C=C2\C(=N)N3N=C(CC(=O)N4CCOCC4)SC3=NC2=O)cc1	-1%	·	17%	14%	0	-4%[57.1 µM]
CCNC(=S)N(Cc1ccco1)Cc1cc2cc3c(cc2[nH]c1=O)OCCO3	-2%	-8%	-7%	2%	1	-11%
O=C1CCC(c2ccccc2)c2ccccc21 (configuration not stated)	·	·	-2%	·	0	5%
N#CC1=C2SCN(Cc3ccco3)CN2C(=O)CC1c1c(F)cccc1Cl (configuration not stated)	-5%	-3%	?	1%	-50*	-7%
SMILES	BLM inh	RECQ1 helicase	FEN1 inh	APE1 inh	PI5P4K alpha inh	WRN helicase inh
CC1(C)O[C@@H]2C[C@H]3[C@@H]4CCC5=CC(=O)C=C[C@]5(C)[C@H]4C(O)C[C@]3(C)[C@]2(C(=O)CO)O1 (some centres not stated)	-11%	·	·	·	·	·
Cc1c(CCC(=O)O)c(=O)oc2c(C)c3occ(-c4ccc(Cl)cc4)c3cc12	-18%	·	?	?	-17	56µM*
Cc1ccc(-c2csc(NC(=O)c3ccc(-c4ccccc4)cc3)n2)o1	-11%	-9%	-25%	-2%	?	-10%
O=C(Nc1ccc2[nH]c(=S)sc2c1)Nc1ccccc1F	-6%	i	-19%	?	-72*	-4%
Oc1ccc(-c2csc(-c3ccccc3)n2)cc1O	-10%	-5%	-16%	-3%	·	?
Cc1ccc(NC(=O)Cn2ncc(Cl)c(Cl)c2=O)cc1S(=O)(=O)N1CCCCC1	·	·	-12%	-23%	-58*	-8%
O=C(COC(=O)CSc1ccc([N+](=O)[O-])cc1)NCCc1ccccc1	·	·	1%	4%	1	-16%
CNC(=O)c1ccccc1	·	19%	·	18%	·	·
COc1cc2nc(C#N)nc(N)c2cc1OC	·	·	3%	·	·	·
CCc1nnc(NC(=O)c2cc(-c3ccccn3)nc3ccccc23)s1	0%	-11%	-20%	15%	2	-12%
COC1=CC(=O)C=C(OC)C1=O	-9%	i	?	-1%	-51*	45µM*
CCCSc1nnc(NC(=O)CSc2sc3c(O)cc(=O)[nH]c3c2C#N)s1	22µM*	·	35µM*	64%[12.4 µM]	-72*	10µM*
N#Cc1ccc2sn(-c3ccccc3)c(=O)c2c1	·	·	·	·	-108*	-6%
Cc1ccc(CN2COc3ccc4c(-c5ccccc5)cc(=O)oc4c3C2)cc1	-10%	·	4%	·	·	·
c1ccc2sc(SN3CCOCC3)nc2c1	-1%	i	-2%	1%	-76*	-11%
C=CC(=O)N1C/C(=C/c2ccc(F)cc2)C(=O)/C(=C\c2ccc(F)cc2)C1	·	·	-18%	·	-22	40µM*
